In PubChem BioAssay (NCATS):
Records with an inconclusive call do not appear. Unless noted, the call rests on the fitted dose curve; in most records, active means well fitted curve in either direction with a large enough effect (not every such curve was filed as active); inconclusive means small, poorly fitted or top-dose-only effect, or another doubt; inactive means flat fitted curve, though single readings scatter.

How the values were obtained:
[1] = AP1 Signaling Pathway (AID 357); details: ME-180 AP-1-bla reporter, EGF-induced, beta-lactamase ratio, 5 h; at 17.2 µM (top of the series) unless noted;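 further: ME-180 reporter cells stimulated with EGF at its EC50 level; on the % scale 0 is the no-effect control and ±100 the full control effect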
In short: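 Read-out was the 460nm/530nm emission ratio (excitation 405nm) after CCF4 loading for 2.5 hours at room temperature. Cells carried an AP-1-driven beta-lactamase reporter, were stimulated with EC50 EGF plus compound for 5 hours, and AC50 values came from titrations.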

[2] = NFAT Signaling Pathway (AID 444); details: Jurkat NFAT-bla M1, carbachol, beta-lactamase ratio, 5 h; at 17.2 µM (top of the series) unless noted;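 further: carbachol stimulus at about its EC50 of 1 µM final; on the % scale 0 is the no-effect control and ±100 the full control effect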
In short: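 Jurkat cells with NFAT-driven β-lactamase reporter and co-expressed M1 receptor, stimulated with carbachol (final 1 uM, ~EC50), compound titration, 5 h at 37 °C. CCF4 loaded 1 h at RT; 460/530 nm ratio gave %activity and AC50.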

[3] = Stat Signaling Pathway (AID 446); details: ME-180 SIE beta-lactamase reporter, IL-6 stimulated, 5 h; at 17.2 µM (top of the series) unless noted;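 further: ME-180 cervical cancer cells given 40 pM IL-6 alongside compound; SIE-controlled beta-lactamase reporter measured as 460/530 nm FRET emission ratio; on the % scale 0 is the no-effect control and ±100 the full control effect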
In short: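 ME-180 cells carrying a SIE-driven beta-lactamase reporter are stimulated with 40 pM IL-6 for 5 h at 37C in the presence of compound. The 460/530 nm FRET substrate ratio is read after 2.5 h at RT. Data are normalised to 300 pM IL-6 and to 125 nM JAK inhibitor controls.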

[4] = biological target: Glucocorticoid receptor (Homo sapiens) (UniProt P04150); assay: GR-GFP Redistribution (AID 450;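 active means compounds whose dose series gives a full or clear partial fitted curve of increased nuclear translocation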; further: potency means the concentration at half of the fitted maximal effect)
Sequence of Glucocorticoid receptor (Homo sapiens) (P04150 whole entry, looked up): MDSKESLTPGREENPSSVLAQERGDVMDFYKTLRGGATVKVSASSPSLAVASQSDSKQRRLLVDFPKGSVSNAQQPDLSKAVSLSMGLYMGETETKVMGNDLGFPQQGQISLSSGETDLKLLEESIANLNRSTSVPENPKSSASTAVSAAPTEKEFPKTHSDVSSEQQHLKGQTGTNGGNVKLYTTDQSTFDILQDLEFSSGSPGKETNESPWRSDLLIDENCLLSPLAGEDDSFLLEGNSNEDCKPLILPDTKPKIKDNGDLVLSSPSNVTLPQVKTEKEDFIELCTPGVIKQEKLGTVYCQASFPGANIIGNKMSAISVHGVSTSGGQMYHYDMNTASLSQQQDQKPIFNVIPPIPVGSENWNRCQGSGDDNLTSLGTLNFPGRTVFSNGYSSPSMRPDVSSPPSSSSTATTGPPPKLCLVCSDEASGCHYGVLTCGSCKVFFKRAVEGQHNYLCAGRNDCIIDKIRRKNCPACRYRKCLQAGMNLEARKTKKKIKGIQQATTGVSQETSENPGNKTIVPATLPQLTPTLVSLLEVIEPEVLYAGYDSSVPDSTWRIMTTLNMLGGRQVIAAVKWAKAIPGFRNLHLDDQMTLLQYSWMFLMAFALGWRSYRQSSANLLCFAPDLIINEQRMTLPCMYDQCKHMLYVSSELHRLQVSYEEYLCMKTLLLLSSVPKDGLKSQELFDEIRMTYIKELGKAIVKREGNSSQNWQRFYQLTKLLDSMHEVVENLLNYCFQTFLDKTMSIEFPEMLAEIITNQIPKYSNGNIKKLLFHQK

Cc1ccc(N2CN=c3s/c(=C\c4cccnc4)c(=O)n3C2)cc1
inactive: activity change, negative = inhibition [1] -7.29% | activity change, negative = inhibition [2] -22.3% | activity, negative = inhibition [3] -5.47% | Potency [4] > 20.6 µM

COC(=O)/C=c1/s/c(=C(/C#N)C(=O)N2CCOCC2)n(-c2ccccc2)c1=O
inactive: activity change, negative = inhibition [1] 8.21% | activity change, negative = inhibition [2] -4.89% | activity, negative = inhibition [3] -9.79% | Potency [4] > 20.6 µM

Cc1cc(C)c2c(N)c(C(=O)c3ccccc3)oc2n1
inactive: activity change, negative = inhibition [1] 1.21% | activity change, negative = inhibition [2] 3.96% | activity, negative = inhibition [3] -8.9% | Potency [4] > 20.6 µM

CCOC(=O)C(C#N)C(Cc1ccccc1)c1ccco1 (configuration not stated)
inactive: activity change, negative = inhibition [1] -10.1% | activity change, negative = inhibition [2] -8.09% | activity, negative = inhibition [3] -9.08% | Potency [4] > 20.6 µM

C=CCOc1nc2c(c(=O)n(Cc3ccc(Cl)cc3)c(=O)n2C)n1C
inactive: activity change, negative = inhibition [1] -10.1% | activity change, negative = inhibition [2] 4.79% | activity, negative = inhibition [3] 9.68% | Potency [4] > 20.6 µM

COc1ccc(/C(O)=C2\C(=O)C(=O)N(c3cc(C)on3)C2c2cccc(OC)c2OC)cc1C (configuration not stated)
inactive: activity change, negative = inhibition [1] -5.37% | activity change, negative = inhibition [2] 6.15% | activity, negative = inhibition [3] -17.9% | Potency [4] > 20.6 µM

CCOc1ccc2nc(NC(NC(C)=O)(C(=O)OC)C(F)(F)F)sc2c1 (configuration not stated)
inactive: activity change, negative = inhibition [1] 5.71% | activity change, negative = inhibition [2] 0.18% | activity, negative = inhibition [3] -4.87% | Potency [4] > 20.6 µM

CCOC(=O)CC(C#N)c1cn(C)c2ccccc12 (configuration not stated)
inactive: activity change, negative = inhibition [1] 8.21% | activity change, negative = inhibition [2] -8.09% | activity, negative = inhibition [3] 3.49% | Potency [4] > 20.6 µM

CN(C)CCNc1nc(-c2ccco2)c2c(c1C#N)CC(C)(C)OC2
inactive: activity change, negative = inhibition [1] 9.95% | activity change, negative = inhibition [2] -23% | activity, negative = inhibition [3] 12.9% | Potency [4] > 20.6 µM

CCCCCC(=O)N1CC2(CC)CN(C(=O)CCCCC)CC(CC)(C1)C2=O
inactive: activity change, negative = inhibition [1] -3.04% | activity change, negative = inhibition [2] -17.5% | activity, negative = inhibition [3] 4.63% | Potency [4] > 20.6 µM

COc1ccc(C(CC(=O)N2CCOCC2)C(C)C)cc1 (configuration not stated)
inactive: activity change, negative = inhibition [1] 8.67% | activity change, negative = inhibition [2] 3.99% | activity, negative = inhibition [3] -3.69% | Potency [4] > 20.6 µM

Cc1cc2c(c(=O)o1)C(CC(C)C)C(C#N)=C(N)O2 (configuration not stated)
inactive: activity change, negative = inhibition [1] 14.1% | activity change, negative = inhibition [2] 4.64% | activity, negative = inhibition [3] 1.38% | Potency [4] > 20.6 µM

CC1(C)C/C(=C(/C#N)C(N)=O)CCO1
inactive: activity change, negative = inhibition [1] -0.694% | activity change, negative = inhibition [2] 2.44% | activity, negative = inhibition [3] 4.37% | Potency [4] > 20.6 µM

COc1cc(-c2nn3c(-c4ccco4)nnc3s2)cc(OC)c1OC
inactive: activity change, negative = inhibition [1] -2.59% | activity change, negative = inhibition [2] -0.323% | activity, negative = inhibition [3] -1.97% | Potency [4] > 20.6 µM

Cc1cc(C)n(C(=O)CN2C(=O)CCC2=O)n1
inactive: activity change, negative = inhibition [1] 14.2% | activity change, negative = inhibition [2] 0.324% | activity, negative = inhibition [3] 3.71% | Potency [4] > 20.6 µM

COc1ccc2c(c1)[nH]c1c(=O)n(CCN(C)C)cnc12
inactive: activity change, negative = inhibition [1] 10.5% | activity change, negative = inhibition [2] 15.2% | activity, negative = inhibition [3] 8.04% | Potency [4] > 20.6 µM

Cc1cc(C)n(-c2ncnc3sc(C)c(C)c23)n1
inactive: activity change, negative = inhibition [1] -15.7% | activity change, negative = inhibition [2] -7.26% | activity, negative = inhibition [3] 6.68% | Potency [4] > 20.6 µM

Cc1cc(=O)[nH]c(COc2ccccc2)n1
inactive: activity change, negative = inhibition [1] 3.59% | activity change, negative = inhibition [2] -7.86% | activity, negative = inhibition [3] -2.52% | Potency [4] > 20.6 µM
